This passage reports log2 fold change results from the supplement of paper PMC10849652.

The full data set covers some 7,900 targets. This sample favours those with a hit. About 0.6% of all pairs of compound and target were hits. Values without a mark were called inactive.

UniProt Q8NCE2, sequence (Q8NCE2 whole entry, looked up): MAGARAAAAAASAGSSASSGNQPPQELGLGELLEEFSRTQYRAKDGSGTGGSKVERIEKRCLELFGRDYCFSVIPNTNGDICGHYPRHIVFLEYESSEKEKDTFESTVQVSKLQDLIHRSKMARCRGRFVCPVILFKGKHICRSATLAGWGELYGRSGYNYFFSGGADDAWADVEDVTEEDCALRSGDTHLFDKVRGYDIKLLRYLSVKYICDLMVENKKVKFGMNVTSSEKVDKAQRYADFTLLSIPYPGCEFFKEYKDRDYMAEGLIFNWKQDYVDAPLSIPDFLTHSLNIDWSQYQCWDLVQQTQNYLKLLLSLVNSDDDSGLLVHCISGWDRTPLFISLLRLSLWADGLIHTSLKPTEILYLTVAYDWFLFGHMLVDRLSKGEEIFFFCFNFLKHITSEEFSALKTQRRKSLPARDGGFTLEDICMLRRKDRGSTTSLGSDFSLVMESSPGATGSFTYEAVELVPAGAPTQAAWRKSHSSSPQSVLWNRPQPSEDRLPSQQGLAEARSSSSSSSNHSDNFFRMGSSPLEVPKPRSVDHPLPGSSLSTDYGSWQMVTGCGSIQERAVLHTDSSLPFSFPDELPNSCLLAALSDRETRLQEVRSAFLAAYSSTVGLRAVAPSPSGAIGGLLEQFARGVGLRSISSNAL
UniProt Q9UH92, sequence (Q9UH92 whole entry, looked up): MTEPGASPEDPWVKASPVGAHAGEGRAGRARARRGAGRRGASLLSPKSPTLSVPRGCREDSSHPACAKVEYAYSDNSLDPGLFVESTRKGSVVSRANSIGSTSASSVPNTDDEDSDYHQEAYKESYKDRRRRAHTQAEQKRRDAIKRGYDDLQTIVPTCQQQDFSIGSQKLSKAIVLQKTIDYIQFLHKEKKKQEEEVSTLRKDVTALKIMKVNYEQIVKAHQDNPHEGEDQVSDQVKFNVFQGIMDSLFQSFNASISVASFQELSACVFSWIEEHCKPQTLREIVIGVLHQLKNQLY
UniProt Q14149, sequence (Q14149 whole entry, looked up): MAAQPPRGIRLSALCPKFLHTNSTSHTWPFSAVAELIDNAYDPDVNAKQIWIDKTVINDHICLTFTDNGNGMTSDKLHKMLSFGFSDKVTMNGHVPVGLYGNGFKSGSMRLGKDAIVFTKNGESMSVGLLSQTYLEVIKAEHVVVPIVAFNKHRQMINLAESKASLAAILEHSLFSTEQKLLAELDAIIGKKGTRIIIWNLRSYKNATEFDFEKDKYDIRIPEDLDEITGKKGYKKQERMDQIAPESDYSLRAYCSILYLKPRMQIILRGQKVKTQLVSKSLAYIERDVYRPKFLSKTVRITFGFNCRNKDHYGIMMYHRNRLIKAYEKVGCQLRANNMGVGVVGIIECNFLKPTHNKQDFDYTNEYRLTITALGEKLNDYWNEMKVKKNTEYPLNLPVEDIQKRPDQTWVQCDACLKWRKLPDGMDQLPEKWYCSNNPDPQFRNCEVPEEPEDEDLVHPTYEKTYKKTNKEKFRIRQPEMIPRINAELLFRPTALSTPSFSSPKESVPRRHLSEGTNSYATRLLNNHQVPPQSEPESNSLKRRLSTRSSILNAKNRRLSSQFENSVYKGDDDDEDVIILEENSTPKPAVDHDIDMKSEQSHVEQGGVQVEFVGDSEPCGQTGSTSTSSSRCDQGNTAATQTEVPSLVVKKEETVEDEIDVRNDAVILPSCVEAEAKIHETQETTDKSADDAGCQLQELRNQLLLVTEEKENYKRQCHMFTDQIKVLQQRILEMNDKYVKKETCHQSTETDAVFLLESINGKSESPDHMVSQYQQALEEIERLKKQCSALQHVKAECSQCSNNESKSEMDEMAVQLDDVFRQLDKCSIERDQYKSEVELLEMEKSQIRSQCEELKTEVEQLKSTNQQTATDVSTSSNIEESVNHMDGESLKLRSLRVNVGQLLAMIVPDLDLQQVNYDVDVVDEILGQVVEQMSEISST
UniProt Q92692, sequence (Q92692 whole entry, looked up): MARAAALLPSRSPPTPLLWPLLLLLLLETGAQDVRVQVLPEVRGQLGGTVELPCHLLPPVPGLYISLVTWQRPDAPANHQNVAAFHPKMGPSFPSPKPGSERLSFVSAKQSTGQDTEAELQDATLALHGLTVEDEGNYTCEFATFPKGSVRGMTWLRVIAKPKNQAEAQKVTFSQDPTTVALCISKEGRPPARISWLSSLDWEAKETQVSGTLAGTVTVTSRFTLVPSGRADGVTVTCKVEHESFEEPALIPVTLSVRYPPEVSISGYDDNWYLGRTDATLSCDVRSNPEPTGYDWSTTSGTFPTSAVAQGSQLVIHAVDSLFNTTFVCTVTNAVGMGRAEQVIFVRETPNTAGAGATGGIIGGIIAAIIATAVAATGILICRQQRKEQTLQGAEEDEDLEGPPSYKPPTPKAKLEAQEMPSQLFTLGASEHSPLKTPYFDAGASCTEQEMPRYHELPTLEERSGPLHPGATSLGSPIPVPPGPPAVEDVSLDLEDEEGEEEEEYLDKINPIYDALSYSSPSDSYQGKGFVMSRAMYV
UniProt Q16621, sequence (Q16621 whole entry, looked up): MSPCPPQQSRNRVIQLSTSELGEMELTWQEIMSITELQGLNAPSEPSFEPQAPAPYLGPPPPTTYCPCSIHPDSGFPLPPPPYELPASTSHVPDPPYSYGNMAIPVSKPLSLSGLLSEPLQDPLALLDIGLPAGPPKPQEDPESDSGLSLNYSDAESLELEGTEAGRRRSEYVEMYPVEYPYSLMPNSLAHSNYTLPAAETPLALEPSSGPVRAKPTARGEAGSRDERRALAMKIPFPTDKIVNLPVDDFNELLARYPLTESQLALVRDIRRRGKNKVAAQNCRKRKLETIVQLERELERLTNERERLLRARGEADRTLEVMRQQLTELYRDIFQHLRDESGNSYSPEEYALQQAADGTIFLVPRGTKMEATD
UniProt P52701, sequence (P52701 whole entry, looked up): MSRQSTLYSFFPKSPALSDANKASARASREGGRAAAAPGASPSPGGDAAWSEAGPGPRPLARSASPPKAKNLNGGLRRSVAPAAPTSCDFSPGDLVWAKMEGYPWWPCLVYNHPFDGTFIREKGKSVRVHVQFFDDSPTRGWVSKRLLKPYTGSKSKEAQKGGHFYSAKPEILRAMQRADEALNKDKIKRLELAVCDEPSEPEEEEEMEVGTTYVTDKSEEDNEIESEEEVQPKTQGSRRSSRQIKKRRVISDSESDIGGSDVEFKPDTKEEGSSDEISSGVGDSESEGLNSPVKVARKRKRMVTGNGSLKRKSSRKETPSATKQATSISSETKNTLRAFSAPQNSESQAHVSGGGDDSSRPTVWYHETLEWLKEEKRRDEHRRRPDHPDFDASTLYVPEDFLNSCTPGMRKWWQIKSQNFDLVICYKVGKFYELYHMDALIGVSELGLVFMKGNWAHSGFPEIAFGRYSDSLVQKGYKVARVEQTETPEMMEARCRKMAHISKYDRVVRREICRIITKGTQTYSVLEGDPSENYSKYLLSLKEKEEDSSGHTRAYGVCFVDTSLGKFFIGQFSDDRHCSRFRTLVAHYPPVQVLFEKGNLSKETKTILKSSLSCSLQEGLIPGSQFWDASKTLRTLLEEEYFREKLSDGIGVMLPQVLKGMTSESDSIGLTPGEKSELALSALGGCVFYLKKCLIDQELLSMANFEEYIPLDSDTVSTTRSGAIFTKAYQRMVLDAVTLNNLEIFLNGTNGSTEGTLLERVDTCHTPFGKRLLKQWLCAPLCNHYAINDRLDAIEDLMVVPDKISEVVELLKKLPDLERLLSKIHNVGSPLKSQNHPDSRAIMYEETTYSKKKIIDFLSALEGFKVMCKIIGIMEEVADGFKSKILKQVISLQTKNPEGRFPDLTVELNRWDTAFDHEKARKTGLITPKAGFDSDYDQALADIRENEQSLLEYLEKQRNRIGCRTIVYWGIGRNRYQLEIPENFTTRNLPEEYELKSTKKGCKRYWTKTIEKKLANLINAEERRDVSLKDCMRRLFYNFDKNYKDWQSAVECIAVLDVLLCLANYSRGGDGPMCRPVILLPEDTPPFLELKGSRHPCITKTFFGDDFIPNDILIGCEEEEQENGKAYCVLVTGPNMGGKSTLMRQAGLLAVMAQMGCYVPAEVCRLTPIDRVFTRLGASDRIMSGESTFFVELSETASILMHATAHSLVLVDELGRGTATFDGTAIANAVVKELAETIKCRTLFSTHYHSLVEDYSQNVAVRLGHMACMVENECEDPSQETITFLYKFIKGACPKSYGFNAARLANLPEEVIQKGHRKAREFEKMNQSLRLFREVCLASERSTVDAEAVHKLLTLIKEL
UniProt Q8WV92, sequence (Q8WV92 whole entry, looked up): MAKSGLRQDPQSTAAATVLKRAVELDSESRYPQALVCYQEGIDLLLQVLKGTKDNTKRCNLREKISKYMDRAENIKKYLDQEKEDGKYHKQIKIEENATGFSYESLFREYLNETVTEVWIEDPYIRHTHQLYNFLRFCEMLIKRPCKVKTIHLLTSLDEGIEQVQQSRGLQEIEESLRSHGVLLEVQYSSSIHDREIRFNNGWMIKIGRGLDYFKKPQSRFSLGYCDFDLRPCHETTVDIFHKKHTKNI
UniProt Q9H1E3, sequence (Q9H1E3 whole entry, looked up): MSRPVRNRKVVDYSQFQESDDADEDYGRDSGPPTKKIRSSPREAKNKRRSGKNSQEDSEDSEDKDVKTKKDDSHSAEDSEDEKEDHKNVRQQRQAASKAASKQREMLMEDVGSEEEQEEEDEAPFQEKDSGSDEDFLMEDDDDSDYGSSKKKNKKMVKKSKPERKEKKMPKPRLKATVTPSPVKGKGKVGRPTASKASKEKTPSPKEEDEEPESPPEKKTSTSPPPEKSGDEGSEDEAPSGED
UniProt O43181, sequence (O43181 whole entry, looked up): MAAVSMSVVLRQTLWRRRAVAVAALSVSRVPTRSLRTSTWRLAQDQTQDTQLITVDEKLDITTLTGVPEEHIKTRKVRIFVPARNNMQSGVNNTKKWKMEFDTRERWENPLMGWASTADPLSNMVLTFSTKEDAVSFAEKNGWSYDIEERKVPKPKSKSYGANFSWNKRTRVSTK
UniProt O00483, sequence (O00483 whole entry, looked up): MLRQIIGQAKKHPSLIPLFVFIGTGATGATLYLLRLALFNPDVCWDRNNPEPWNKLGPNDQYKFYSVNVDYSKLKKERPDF

Compound in one experiment: C#Cc1cccc(Nc2ncnc3cc(OCCOC)c(OCCOC)cc23)c1 [erlotinib]
Briefly: log2 fold change, soluble protein after heating vs DMSO (PISA); higher = thermal stabilisation; K562 cells, 10 uM, 30 min; active = over 0.2 and 3.5 SD of the protein, either way, in both replicates (recomputed). A digest of the protocol: (§1)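 Aliquots of K562 cells (2×10^6 cells/mL) treated with 10 μM compound for 30 min were heated for 3 min over 48°C-58°C. After pooling and extraction in PBS with 0.5% NP-40 at 4°C, soluble protein from a 21,000xg, 90 min spin was quantified by TMTpro 16plex LC-MS/MS with channel sums equalised. Thermal stability is expressed against control samples, from duplicates, as a log2 fold change.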
Regarding MNAT1 (UniProt P51948), the log2 fold change was 0.01.
As to NUDT1 (UniProt P36639), the log2 fold change is 0.164.
Regarding OGFR (UniProt Q9NZT2), the log2 fold change is 0.009.
On the same count and under the same terms, next, MT-ND4 (UniProt P03905): 0.152.
Same read-out and setting: the figure for MTFR1L (UniProt Q9H019) is -0.002; for MRPS15 (UniProt P82914) it is -0.061.
Still for that read-out and setting: next, NCAPG (UniProt Q9BPX3): -0.007; MITD1 (UniProt Q8WV92): 0.011; NPC1 (UniProt O15118): 0.027.
For MRPS12 (UniProt O15235), the log2 fold change is -0.013.
Still for that read-out and setting: next, MORC3 (UniProt Q14149): 0.022; NRDC isoform 2 (UniProt O43847): -0.016.
In the case of NARS2 (UniProt Q96I59), the log2 fold change was 0.037.
On to MSTO1 (UniProt Q9BUK6), for which the log2 fold change is 0.031.
Same read-out and setting: the figure for NECTIN2 (UniProt Q92692) is 0.002; for NEDD4L (UniProt Q96PU5) it is 0.014; for NA, A0A0B4J2A0 it is -0.037.
Turning to NUCKS1 (UniProt Q9H1E3), the log2 fold change is 0.045.
In the case of MRPS9 (UniProt P82933), the log2 fold change is -0.057.
On the same count and under the same terms, the figure for NFYC (UniProt Q13952) is 0.014.
On the same count and under the same terms, the figure for MTMR14 (UniProt Q8NCE2) is -0.019; for NSMCE2 (UniProt Q96MF7) it is -0.076.
Still for that read-out and setting: the figure for NOP53 (UniProt Q9NZM5) is -0.201; for MRPL47 (UniProt Q9HD33) it is -0.189; for MRPL50 (UniProt Q8N5N7) it is -0.107.
On to NDUFA4 (UniProt O00483), for which the log2 fold change was -0.134.
Consider NDUFS4 (UniProt O43181), for which the log2 fold change is -0.001.
As to MRPS16 (UniProt Q9Y3D3), the log2 fold change is -0.126.
On to NAP1L1 (UniProt P55209), for which the log2 fold change is -0.021.
For the target OXA1L (UniProt Q15070), the log2 fold change is -0.014.
Regarding MSH6 (UniProt P52701), the log2 fold change was 0.286.
The same measure, in the same setting: next, NMD3 (UniProt Q96D46): 0.025; NDUFS8 (UniProt O00217): 0.015.
On the same count and under the same terms, next, NOP2 isoform 4 (UniProt P46087): -0.17.
Turning to NEU1 (UniProt Q99519), the log2 fold change was 0.001.
On to MRPS31 (UniProt Q92665), for which the log2 fold change was 0.003.
Still for that read-out and setting: next, NCAPD2 (UniProt Q15021): 0.029; MLX (UniProt Q9UH92): 0.038; NFE2 (UniProt Q16621): 0.009.

Compound in the next experiment: C/C(=N\NC(=O)C1=CC(=CC=C1)S(=O)(=O)N2CCOCC2)/C3=C(C=CC(=C3)Cl)O
Described as above. A digest of the protocol: as §1
In the case of MNAT1 (UniProt P51948), the log2 fold change was 0.04.
Take NUDT1 (UniProt P36639): the log2 fold change was -0.018.
The same measure, in the same setting: the figure for OGFR (UniProt Q9NZT2) is 0.207.
The same measure, in the same setting: next, MT-ND4 (UniProt P03905): -0.077; MTFR1L (UniProt Q9H019): -0.013; MRPS15 (UniProt P82914): -0.201.
With NCAPG (UniProt Q9BPX3), the log2 fold change was 0.114.
In the case of MITD1 (UniProt Q8WV92), the log2 fold change is -0.009.
For the target NPC1 (UniProt O15118), the log2 fold change is -0.033.
The same measure, in the same setting: the figure for MRPS12 (UniProt O15235) is 0.008; for MORC3 (UniProt Q14149) it is 0.084.
The same measure, in the same setting: next, NRDC isoform 2 (UniProt O43847): 0.081.
The same measure, in the same setting: the figure for NARS2 (UniProt Q96I59) is 0.065.
For the target MSTO1 (UniProt Q9BUK6), the log2 fold change is 0.06.
Take NECTIN2 (UniProt Q92692): the log2 fold change is 0.005.
Regarding NEDD4L (UniProt Q96PU5), the log2 fold change was 0.078.
The same measure, in the same setting: the figure for NA, A0A0B4J2A0 is 0.07; for NUCKS1 (UniProt Q9H1E3) it is -0.098.
For the target MRPS9 (UniProt P82933), the log2 fold change was -0.019.
On to NFYC (UniProt Q13952), for which the log2 fold change is 0.004.
On the same count and under the same terms, next, MTMR14 (UniProt Q8NCE2): 0.009; NSMCE2 (UniProt Q96MF7): 0.012; NOP53 (UniProt Q9NZM5): -0.272.
For the target MRPL47 (UniProt Q9HD33), the log2 fold change was -0.107.
MRPL50 (UniProt Q8N5N7): the log2 fold change was -0.033.
On the same count and under the same terms, next, NDUFA4 (UniProt O00483): 0.002; NDUFS4 (UniProt O43181): -0.031.
Still for that read-out and setting: next, MRPS16 (UniProt Q9Y3D3): 0; NAP1L1 (UniProt P55209): 0.006.
For OXA1L (UniProt Q15070), the log2 fold change is 0.029.
On the same count and under the same terms, the figure for MSH6 (UniProt P52701) is 0.224; for NMD3 (UniProt Q96D46) it is 0.011.
Same read-out and setting: the figure for NDUFS8 (UniProt O00217) is 0.045.
With NOP2 isoform 4 (UniProt P46087), the log2 fold change is -0.261.
On the same count and under the same terms, next, NEU1 (UniProt Q99519): -0.05.
With MRPS31 (UniProt Q92665), the log2 fold change is 0.001.
As to NCAPD2 (UniProt Q15021), the log2 fold change is 0.107.
As to MLX (UniProt Q9UH92), the log2 fold change was 0.135.
Still for that read-out and setting: next, NFE2 (UniProt Q16621): 0.005.
